{"source": "PubChem BioAssay"}
{"experiment": "hepatitis C replication reporter changes, two-sided – Huh7 cells, luciferase reporter, HCV replication inhibitor project, primary screen (AID 1109);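 also: huh7 hepatoma cells harbouring a luciferase neomycin HCV replicon reporter; luciferase luminescence as measure of HCV replicon replication; test concentration not given here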", "conditions": "Huh7 HCV replicon luciferase reporter, 48 h; higher = more signal"}
{"smiles": "O=C1O[C@H](c2ccccc2)[C@H](c2ccccc2)N2[C@H]1[C@@H](C(=O)NC[C@H](O)c1ccccc1)[C@]1(C(=O)Nc3ccccc31)[C@H]2c1ccccc1OCCO", "z-score": -3.34}
{"smiles": "[N-]=[N+]=NCc1ccccc1[C@H]1OC(c2ccc(OCCCO)cc2)=N[C@@]1(Cc1ccccc1N=[N+]=[N-])C(=O)N1CCCCC1", "z-score": -2.19}
{"smiles": "O=[N+]([O-])c1ccc(C[n+]2ccc(-c3ccc(CO)cc3)cc2)o1", "z-score": 0.007}
{"smiles": "O=C1OCC=C[C@H]2OC34C=CCN(CCN5CCOCC5)C(=O)[C@H]3N(CCCCCO)C(=O)[C@@H]4[C@@H]12", "note": "(stereo not given in full)", "z-score": 0.557}
{"smiles": "Cc1ccccc1C(O)C1C=CC2C(=O)N(C)C(=O)C2N1Nc1ccc([N+](=O)[O-])cc1[N+](=O)[O-]", "note": "(stereo not given)", "z-score": 0.265}
{"smiles": "O=C1NC(=O)C2C1C=CC(C(O)CCc1ccccc1)N2Nc1ccccn1", "note": "(stereo not given)", "z-score": 0.204}
{"smiles": "O=C(O)[C@@]1(Cc2ccccc2)COC(c2ccc(OCCCO)cc2)=N1", "z-score": 0.923}
{"smiles": "COC(=O)[C@@]1(Cc2ccccc2)[C@H]2c3cc(C(=O)N(C)C)n(Cc4ccccn4)c3C[C@H]2CN1C(=O)c1ccccc1", "z-score": -0.903}
{"smiles": "Cc1ccccc1C(O)C1C=CC2C(=O)N(Cc3ccccc3)C(=O)C2N1n1cnnc1", "note": "(stereo not given)", "z-score": -0.364}
{"smiles": "CCOc1cc(C(O)C2C=CC3C(=O)NC(=O)C3N2Nc2ccccn2)ccc1O", "note": "(stereo not given)", "z-score": 0.294}
{"smiles": "CCOC(=O)C[C@H]1[C@H](OC(=O)c2ccccc2-c2ccccc2)[C@@H](NC(=O)c2ccccc2)c2cc(OCCCO)ccc2N1C(=O)Cc1ccc(OC)cc1", "z-score": -1.31}
{"smiles": "COC(=O)C(CC#Cc1ccc2c(c1)[C@]1(C(=O)N2)[C@H](c2ccccc2OCCO)N2[C@H](c3ccccc3)[C@H](c3ccccc3)OC(=O)[C@H]2[C@@H]1C(=O)Nc1nc2ccccc2s1)C(=O)OC", "z-score": -2.02}
{"smiles": "C=CCC(OC(C)=O)[C@@H]1[C@@H](N(Cc2cccc3ccccc23)C(=O)c2ccc(C)cc2)c2cc(OCCCO)ccc2N1C(=O)c1ccc2ccccc2c1", "note": "(stereo not given in full)", "z-score": -0.945}
{"smiles": "O=C1NC(=O)C2C1C=CC(C(O)c1ccc3c(c1)OCO3)N2Nc1ccc(Cl)cc1Cl", "note": "(stereo not given)", "z-score": -0.795}
{"smiles": "CCC[C@@H]1C[C@@]1(CCC)[C@@H](NC(=O)c1ccco1)c1ccc(Cl)cc1", "z-score": -0.49}
{"smiles": "CC(C)NC(=O)[C@@]1(Cc2ccccc2I)c2ccccc2C(=O)N(Cc2ccccc2C(F)(F)F)[C@H]1c1ccc(CO)cc1", "z-score": -1.47}
{"smiles": "CCOC(=O)C[C@H]1[C@H](OC(=O)c2ccc(C(=O)c3ccccc3)cc2)[C@@H](NC(=O)C2CCCCC2)c2cc(OCCCO)ccc2N1C(=O)Cc1ccc(OC)cc1", "z-score": -1.96}
{"smiles": "COc1ccc([Si](C)(C)[C@@H]2[C@@H](CC(=O)N3Cc4ccccc4C[C@H]3CO)O[C@]3(C(=O)N(Cc4cccc(N5CCCCC5=O)c4)c4ccccc43)[C@H]2C)cc1", "z-score": -3.47}
{"smiles": "COCC(=C=CC[C@@H](O)c1ccccc1OCCO)C[C@@H](O)c1ccccn1", "z-score": -0.979}
{"smiles": "COCCCNC(=O)[C@]1(CCS(=O)(=O)c2ccccc2)N=C(c2ccc(OCCCO)cc2)O[C@@H]1c1ccccc1", "z-score": -0.995}
{"smiles": "COc1cccc(C[C@H]2C[C@@H](CO[Si](C(C)C)(C(C)C)C(C)C)N3C(=O)[C@]4(C(C)=O)O[C@]23[C@H]2C(=O)N(C)C(=O)[C@H]24)c1", "z-score": -3.15}
{"smiles": "CCCCC(=C=CC[C@H](O)c1cccc(OCCO)c1)C[C@H](O)COCc1ccccc1", "z-score": -1.88}
{"smiles": "CC(C)CNC(=O)[C@@]1(C)c2ccccc2C(=O)N(Cc2ccccc2)[C@H]1c1ccc(CO)cc1", "z-score": 0.0768}
{"smiles": "O=C1N(Cc2ccccc2)c2ccccc2[C@H]2OC(c3ccc(OCCCO)cc3)=N[C@@]12CCS(=O)(=O)c1ccccc1", "z-score": -2.22}
{"smiles": "COc1ccc([Si](C)(C)[C@H]2[C@H](CCn3cc(CCO)nn3)O[C@@]3(C(=O)N(Cc4cccc(N5C(=O)c6cccc7cccc5c67)c4)c4ccccc43)[C@@H]2C)cc1", "z-score": -5.14}
{"smiles": "COCCOC(=O)N1C(=O)[C@@]2(c3cc(C#CCC(C(=O)OC)C(=O)OC)ccc31)[C@H](c1ccc(OCCO)cc1)N1[C@H](c3ccccc3)[C@H](c3ccccc3)OC(=O)[C@H]1[C@@H]2C(N)=O", "z-score": -1.12}
{"smiles": "[N-]=[N+]=NCc1ccccc1C[C@]1(C(=O)NCCN2CCOCC2)COC(c2ccc(OCCCO)cc2)=N1", "z-score": -1.79}
{"smiles": "O=C(NCc1ccccc1)[C@]1(Cc2ccccc2)N=C(c2ccc(OCCCO)cc2)O[C@@H]1c1ccccc1", "z-score": -2.58}
{"smiles": "CN(C)C(=O)[C@]1(Cc2ccccc2N=[N+]=[N-])N=C(c2ccc(OCCCO)cc2)O[C@@H]1c1ccccc1CN=[N+]=[N-]", "z-score": -2.55}
{"smiles": "C=C[C@@H](O)[C@H]1CC(c2ccccc2)=NO1", "z-score": 0.479}
{"smiles": "C=CC[C@]1(C(=O)N(C)C)N=C(c2ccc(OCCCO)cc2)O[C@H]1c1ccccc1", "z-score": -2}
{"smiles": "O=C(Nc1cc(Br)ccc1C(=O)NCc1cccc(O)c1)c1ccccc1", "z-score": -2.32}
{"smiles": "CC(C)N1C(=O)c2ccccc2[C@](C)(C(=O)O)[C@@H]1c1ccc(CO)cc1", "z-score": -0.169}
{"smiles": "COCC(=C=CC[C@@H](O)c1ccccc1OCCO)C[C@@H](O)COCc1ccccc1", "z-score": -0.868}
{"smiles": "C=C(C)[C@@H]1CC=C(C(O)C2C=CC3C(=O)N(C4CCCCC4)C(=O)C3N2Nc2ccc(OC)cc2)CC1", "note": "(stereo not given in full)", "z-score": -1.19}
